Tests used:
[1] = test system: Human papillomavirus type 1a protein E7 (residues 44-93); assay: HPV1a E7 fragment binders on microarrays, primary screen, biochemical, small-molecule microarray, residues 44-93, 635 nm fluorescence (AID 1108); details: small-molecule microarray binding, fluorescence 635 nm; higher = more signal;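 also: E7 fragment applied at 1 µg/mL in TBST for 1 h at 4 C; score combines spot fluorescence with its signal to noise ratio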
[2] = modulators of HCV replicon luciferase signal, primary screen, HCV replication inhibitor project, Huh7 cells, luciferase reporter (AID 1109); details: 48 h, higher = more signal;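 also: huh7 hepatoma cells harbouring a luciferase neomycin HCV replicon reporter; luciferase luminescence as measure of HCV replicon replication; test concentration not given here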
[3] = biological target: Left-right determination factor 2 (Homo sapiens) (UniProt O00292); assay: LEFTY2 binders on small-molecule microarrays, primary screen, biochemical, small-molecule microarray, 635 nm fluorescence scan (AID 1110); details: LEFTY2 binding, higher = more signal
[4] = biological target: Calmodulin-1 (Homo sapiens) (UniProt P0DP23); assay: CALM1 binders on microarrays, EGTA buffer, profiling panel, biochemical, small-molecule microarray, Cy5-labelled CALM1 (AID 1111); details: Cy5-CALM1 binding fluorescence, higher = more signal;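 also: labelled calmodulin applied in Tris saline Tween buffer holding calcium plus EGTA and DTT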
[5] = biological target: Calmodulin-1 (Homo sapiens) (UniProt P0DP23); assay: calcium-bound CALM1 binders on microarrays, profiling panel, artefact control for SMM control-protein annotation, biochemical, small-molecule microarray, Cy5-labelled CALM1, plus calcium (AID 1112); details: Cy5-CALM1 binding fluorescence, higher = more signal;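 also: score merges spot fluorescence with signal to noise from triplicate slides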
[6] = small-molecule microarray binders of probe aWnt5a, primary screen, biochemical, biotinylated probe, 635/667 nm fluorescence (AID 1113); details: higher = more signal;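 also: score merges 667 nm fluorescence intensity with signal-to-noise per printed feature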
[7] = small-molecule microarray binders of probe aShh, primary screen, biochemical, biotinylated probe, 635/667 nm fluorescence (AID 1114); details: higher = more signal;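 also: probe is biotin-labelled aShh protein from a stem cell growth factor screen; measures binding of labelled protein to compounds printed on the slide; score merges feature fluorescence at 667 nm with signal-to-noise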
[8] = small-molecule microarray binders of probe aNog, primary screen, biochemical, biotinylated probe, 635/667 nm fluorescence (AID 1115); details: higher = more signal;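 also: probe is biotinylated aNog protein used at 0.15 µg/mL for 1 h at 4 C; z-score combines 667 nm fluorescence of each spot with its signal to noise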
[9] = biological target: Torsin-1A-interacting protein 1 (Homo sapiens) (UniProt Q5JTV8); assay: LAP1 binders from COS7 cell lysate, primary screen, small-molecule microarray, 635/667 nm fluorescence (AID 1116); details: COS7-hLAP1 lysate binding, 635 nm fluorescence, higher = more signal
[10] = biological target: Alpha-bungarotoxin (Bungarus multicinctus) (UniProt P60615); assay: alpha-bungarotoxin binders on microarray, profiling panel, artefact control for SMM control protein annotation, biochemical, small-molecule microarray, Alexa647 label, 635/667 nm fluorescence (AID 1117); details: alpha-BTX-A647 binding fluorescence, higher = more signal
Alpha-bungarotoxin (Bungarus multicinctus), sequence (P60615 whole entry, looked up): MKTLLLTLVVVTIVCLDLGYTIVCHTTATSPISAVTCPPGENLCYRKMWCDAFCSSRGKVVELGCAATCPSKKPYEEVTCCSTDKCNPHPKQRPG

Torsin-1A-interacting protein 1 (Homo sapiens), sequence (Q5JTV8 whole entry, looked up): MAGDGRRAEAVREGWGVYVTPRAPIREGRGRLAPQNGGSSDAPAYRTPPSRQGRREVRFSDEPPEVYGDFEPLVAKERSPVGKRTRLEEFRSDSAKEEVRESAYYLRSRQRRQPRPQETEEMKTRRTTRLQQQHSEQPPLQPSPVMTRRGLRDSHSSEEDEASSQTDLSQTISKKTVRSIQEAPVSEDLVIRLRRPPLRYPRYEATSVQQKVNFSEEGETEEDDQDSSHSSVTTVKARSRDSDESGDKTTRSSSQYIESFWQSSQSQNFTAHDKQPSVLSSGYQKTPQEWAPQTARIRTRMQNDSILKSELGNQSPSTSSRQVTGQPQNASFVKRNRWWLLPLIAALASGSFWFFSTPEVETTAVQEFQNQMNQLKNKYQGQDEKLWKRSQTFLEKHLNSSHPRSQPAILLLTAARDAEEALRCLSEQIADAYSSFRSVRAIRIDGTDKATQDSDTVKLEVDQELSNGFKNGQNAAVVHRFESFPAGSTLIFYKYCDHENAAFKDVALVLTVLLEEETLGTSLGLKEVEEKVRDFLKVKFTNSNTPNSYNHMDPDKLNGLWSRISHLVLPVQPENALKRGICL
Left-right determination factor 2 (Homo sapiens), sequence (O00292 whole entry, looked up): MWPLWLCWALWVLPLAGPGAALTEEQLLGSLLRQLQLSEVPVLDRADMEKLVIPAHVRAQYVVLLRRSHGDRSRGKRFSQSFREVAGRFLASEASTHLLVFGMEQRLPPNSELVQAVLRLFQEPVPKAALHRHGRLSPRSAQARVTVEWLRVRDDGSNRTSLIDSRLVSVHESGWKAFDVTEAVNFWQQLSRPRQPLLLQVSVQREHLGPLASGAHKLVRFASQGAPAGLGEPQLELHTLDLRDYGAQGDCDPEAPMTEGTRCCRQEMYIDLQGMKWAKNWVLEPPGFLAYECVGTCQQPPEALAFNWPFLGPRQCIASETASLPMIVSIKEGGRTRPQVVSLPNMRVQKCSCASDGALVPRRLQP

| SMILES | composite z-score [1] | z-score [2] | composite z-score [3] | composite z-score [4] | composite z-score [5] | composite z-score [6] | composite z-score [7] | composite z-score [8] | composite z-score [9] | composite z-score [10] |
| --- | --- | --- | --- | --- | --- | --- | --- | --- | --- | --- |
| CC1CC/C=C\[C@H]2OC34C=CCN(CCN5CCOCC5)C(=O)[C@H]3N(CCO)C(=O)[C@@H]4C2C(=O)O1 (stereo not given in full) | -1.99 | -0.504 | -1.2 | -0.714 | -0.307 | -0.166 | -0.154 | -0.145 | 0.0159 | -1.02 |
| CC(CO)N1C(=O)[C@@H]2C3C(=O)OCCC/C=C\[C@H]3OC23C=CCN(Cn2nnc4ccccc42)C(=O)[C@@H]13 (stereo not given in full) | -1.01 | -0.456 | -0.214 | -0.45 | -0.205 | -0.152 | -0.0553 | -0.196 | -0.718 | -0.559 |
| CN1C(=O)C2C=CC(C(O)c3c(F)cccc3Cl)N(Nc3ccccc3)C2C1=O (stereo not given) | 1.19 | -0.659 | -0.445 | 1.45 | 0.496 | -0.0276 | 0.432 | 0.707 | 0.0127 | 0.904 |
| COCCOC(=O)N1C(=O)[C@@]2(c3cc(C#Cc4ccc(OC)cc4)ccc31)[C@H](C(=O)N1CCCCCCC1)[C@H]1C(=O)O[C@H](c3ccccc3)[C@H](c3ccccc3)N1[C@@H]2c1ccc(O)cc1 | 1.36 | -0.949 | 0.505 | 0.172 | 0.184 | -0.0239 | 0.603 | 1.18 | 0.604 | 0.723 |
| COc1ccc(NN2C(C(O)c3ccco3)C=CC3C(=O)N(C4CCCCC4)C(=O)C32)cc1 (stereo not given) | 1.42 | 0.224 | 0.519 | 0.9 | 0.267 | 0.0613 | 0.0639 | 0.353 | 0.605 | 0.916 |
| Cc1ccc(S[C@]2(C(=O)NC(C)C)CC(=O)N(C3Cc4ccccc4C3)[C@@H]2c2ccc(CO)cc2I)cc1 | -0.803 | -2.19 | -2.04 | -0.625 | -1.08 | -0.596 | -0.291 | -1.12 | -0.664 | -0.365 |
| COCCOC(=O)N1C(=O)[C@@]2(c3cc(C#CC4(O)CCCCCC4)ccc31)[C@H](c1ccccc1OCCO)N1[C@H](c3ccccc3)[C@H](c3ccccc3)OC(=O)[C@H]1[C@@H]2C(N)=O | -0.389 | -3.33 | 0.844 | 1.06 | 0.0078 | -0.101 | 0.337 | 0.347 | 0.425 | 1.72 |
| COC(=O)C1(Cc2ccccc2)C=C2C(=C(c3ccccc3)C(=O)C2C)CN1 (stereo not given) | -0.964 | -1.53 | -0.871 | 0.648 | 1.18 | 1.11 | 2.71 | 1.05 | 1.22 | 0.0329 |
| COc1c(C)cc(-c2cc3c(c(Cc4ccccc4)n2)[Si](C(C)C)(C(C)C)OC3)cc1C | -0.0363 | -0.637 | 0.265 | 0.0153 | 0.0467 | -0.096 | -0.123 | -0.393 | -0.0091 | 0.229 |
